According to PubChem BioAssay:
Values joined by “and” are separate entries in the source; they are usually repeats but may differ in a detail not shown here. Identical values can stand only once. A structure can be active in one record and inactive in another. Active and inactive are the calls of the source.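 How the source made its calls, unless noted: active means thallium flux through the channel raised or lowered by more than 3 SD from vehicle-only wells, actives on both sides; inactive means the rest.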

How the values were obtained:
[1] = blockers of polyQ-driven CASP3 activation – cell-based (AID 1583); conditions: polyglutamine-induced caspase-3 activation, cell assay; stronger effect = higher value;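 tested at 10 µM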
[2] = yeast 75Q aggregation reduction – 75Q-TubU reporter (AID 1593); conditions: Yeast 75Q polyglutamine aggregation reporter
[3] = blockers of cytochrome c efflux from mitochondria – biochemical, purified mitochondria (AID 1603); conditions: stronger effect = lower value;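 further: mouse liver mitochondria challenged with calcium chloride; signal normalized to the plate average as 100%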
[4] = polyglutamine aggregate formation blockers (AID 1604); conditions: polyglutamine-induced protein aggregation inhibition assay; stronger effect = higher value; tested at 2.5 µM
[5] = glutamate transport activators, MN-1 cells, MN-1 cell line (AID 1612); conditions: MN-1 motor neuron cells, stronger effect = higher value;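 further: tested at 1 µM final; 0% = mean of DMSO vehicle wells on each plate; positive means more glutamate uptake than control and negative means less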
[6] = signal quenchers or enhancers, Cy5 substrate/SSB – biochemical, NIH Clinical Collection, E. coli SSB, artefact control for HCV NS3 helicase inhibitor project (AID 743268; call rule not given here); conditions: Cy5-oligo bound E. coli SSB, fluorescence interference
[7] = test system: Hepatitis C virus NS3 helicase; assay: blockers of NS3h binding to DNA – biochemical, fluorescence polarization, NIH Clinical Collection, primary screen (AID 743270; call rule not given here); conditions: NS3 helicase binding to Cy5-dT15 DNA, stronger effect = higher value, concentration not given here
[8] = molecular target: Single-stranded DNA-binding protein (Escherichia coli (strain K12)) (UniProt P0AGE0); assay: SSB-ssDNA binding inhibitors – biochemical, fluorescence polarization, NIH Clinical Collection, counter-screen for HCV NS3 helicase inhibitor project (AID 743271; in the data active means inhibition above about 28%); conditions: E. coli SSB-DNA binding, stronger effect = higher value, concentration not given here
[9] = compounds distorting NS3 helicase fluorescence signal – biochemical, NIH Clinical Collection, artefact control for HCV NS3 helicase inhibitor project (AID 743272; call rule not given here;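 further: HCV NS3 helicase with a Cy5 labelled single stranded DNA probe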); conditions: fluorescence interference counterscreen, HCV NS3 helicase assay; stronger effect = lower value
[10] = galactose survival enhancers in mitochondrial complex I cybrids – cell-based, galactose medium, ATP luminescence, primary screen (AID 1645843;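 active means z-score of at least 1.8 in each of two replicates, scored against plate mean and spread of sample wells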;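 further: positive z means more ATP and so rescue of galactose-driven cybrid death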); conditions: complex I mutant cybrid cells, 72 h, stronger effect = higher value
[11] = test system: F380Y/beta4; assay: BK channel mutant inhibitors and activators – cell-based, U2OS BacMam, thallium flux, beta subunits, selectivity assay, profiling panel (AID 1259406); conditions: U2OS BacMam BK variants, at 30 µM;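 further: initial slope of Thallos dye fluorescence rise after thallium is added; log ratio against the mean of 0.3% DMSO vehicle wells on the same plate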
[12] = molecular target: Calcium-activated potassium channel subunit alpha-1 (Homo sapiens) + Leucine-rich repeat-containing protein 26 (Homo sapiens) (UniProt Q12791+Q2I0M4); assay: as above; conditions: U2OS BacMam BK variants, F380Y/Slo1WT/gamma1, at 30 µM
Calcium-activated potassium channel subunit alpha-1 (Homo sapiens) + Leucine-rich repeat-containing protein 26 (Homo sapiens), sequence (Q2I0M4 whole entry, looked up, one chain of several): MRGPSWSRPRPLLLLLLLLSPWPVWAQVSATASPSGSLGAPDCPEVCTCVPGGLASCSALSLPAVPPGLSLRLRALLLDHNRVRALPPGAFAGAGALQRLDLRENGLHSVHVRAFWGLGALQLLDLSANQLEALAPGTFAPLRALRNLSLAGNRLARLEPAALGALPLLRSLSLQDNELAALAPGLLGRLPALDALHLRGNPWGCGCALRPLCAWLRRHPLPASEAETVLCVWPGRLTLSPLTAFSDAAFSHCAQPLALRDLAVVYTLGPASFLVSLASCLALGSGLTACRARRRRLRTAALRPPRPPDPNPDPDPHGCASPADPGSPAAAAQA

[13] = test system: R275C; assay: as above; conditions: U2OS BacMam BK variants, at 30 µM
[14] = test system: R275C/beta1; assay: as above; conditions: U2OS BacMam BK variants, at 30 µM
[15] = test system: R275C/beta2Delta; assay: as above; conditions: U2OS BacMam BK variants, at 30 µM
[16] = test system: R275C/beta4; assay: as above; conditions: U2OS BacMam BK variants, at 30 µM
[17] = test system: R275C/Slo1WT/beta2; assay: as above; conditions: U2OS BacMam BK variants, at 30 µM
[18] = growth inhibition, single agent or in combination, cell-based, chromothripsis tumors, cisplatin or BGB combos (AID 1671449; in the data active means inhibition above about 80%;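 further: cells exposed for 96 hours; 0% = vehicle DMSO and 100% = killing by high DMSO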); conditions: LFS_MB_P medulloblastoma cells
[19] = growth inhibition, single agent and combos, cell-based, chromothripsis tumors, cisplatin or BGB combos (AID 1671450; in the data active means inhibition above about 80%;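 further: cells exposed to compound for four days; 0% = vehicle DMSO and 100% = cell killing by high DMSO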); conditions: HDN33 neuroblastoma cells, stronger effect = higher value
[20] = growth inhibition, single agents and combos, HTB85, cell-based, BGB or cisplatin IC20 combos, synergistic combos for chromothripsis tumors (AID 1671453; in the data active means inhibition above about 80%;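 further: cells exposed for 96 hours before readout; 0% = vehicle DMSO and 100% = high DMSO killing control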); conditions: HTB85 osteosarcoma cells, drug combinations, stronger effect = higher value

NCc1ccc(S(N)(=O)=O)cc1
inhibition [1]: -6.75%
score [2]: 1.19
cytochrome c release ratio [3]: 0.88
inhibition of aggregation [4]: 81.7%
glutamate uptake change [5]: -7.14%
fluorescence ratio [6]: 1.01 (inactive)
inhibition [7]: -7.73% (inactive)
inhibition [8]: 1.05% (inactive)
fluorescence ratio [9]: 1.01 (inactive)
z-score [10]: 1.92 (inactive)
log fold change Tl+ flux [11]: -0.0354 (inactive)
log fold change Tl+ flux [12]: 0.00552 (inactive)
log fold change Tl+ flux [13]: 0.00729 (inactive)
log fold change Tl+ flux [14]: -0.0404 (inactive)
log fold change Tl+ flux [15]: 0.176 (active)
log fold change Tl+ flux [16]: -0.0166 (inactive)
log fold change Tl+ flux [17]: -0.0456 (inactive)

Cc1ncc([N+](=O)[O-])n1CC(C)O (stereo unspecified)
fluorescence ratio [6]: 1.05 (inactive)
inhibition [7]: 5.15% (inactive)
inhibition [8]: 6.83% (inactive)
fluorescence ratio [9]: 1 (inactive)
z-score [10]: 0.59 (inactive) and 0.27 (inactive)
log fold change Tl+ flux [11]: 0.0424 (inactive)
log fold change Tl+ flux [12]: -0.0293 (inactive)
log fold change Tl+ flux [13]: -0.115 (active)
log fold change Tl+ flux [14]: 0.00616 (inactive)
log fold change Tl+ flux [15]: -0.0048 (inactive)
log fold change Tl+ flux [16]: -0.0387 (inactive)
log fold change Tl+ flux [17]: 0.0129 (inactive)

COc1cc2nc(N(C)CCCNC(=O)C3CCCO3)nc(N)c2cc1OC (stereo unspecified)
fluorescence ratio [6]: 1.04 (inactive)
inhibition [7]: -1.98% (inactive)
inhibition [8]: -3.95% (inactive)
fluorescence ratio [9]: 1.02 (inactive)
z-score [10]: -0.01 (inactive) and 0.43 (inactive)
log fold change Tl+ flux [11]: 0.00267 (inactive)
log fold change Tl+ flux [12]: -0.0369 (inactive)
log fold change Tl+ flux [13]: -0.0434 (inactive)
log fold change Tl+ flux [14]: 0.0106 (inactive)
log fold change Tl+ flux [15]: -0.00473 (inactive)
log fold change Tl+ flux [16]: -0.0149 (inactive)
log fold change Tl+ flux [17]: 0.00335 (inactive)

O=S(=O)(O)CCS
inhibition [1]: -57.1%
score [2]: 1.3
cytochrome c release ratio [3]: 0.92
inhibition of aggregation [4]: 75%
glutamate uptake change [5]: -0.24%
fluorescence ratio [6]: 0.73 (active)
inhibition [7]: -2.27% (inactive)
inhibition [8]: -2.76% (inactive)
fluorescence ratio [9]: 1 (inactive)
z-score [10]: 0.905 (inactive)
log fold change Tl+ flux [11]: 0.00454 (inactive)
log fold change Tl+ flux [12]: 0.0089 (inactive)
log fold change Tl+ flux [13]: 0.029 (inactive)
log fold change Tl+ flux [14]: -0.0746 (inactive)
log fold change Tl+ flux [15]: -0.00238 (inactive)
log fold change Tl+ flux [16]: 0.0195 (inactive)
log fold change Tl+ flux [17]: 0.0106 (inactive)

O=c1[nH]cc(F)c(=O)[nH]1
inhibition [1]: 7.47%
score [2]: 0.35
cytochrome c release ratio [3]: 0.98
inhibition of aggregation [4]: 41.6%
glutamate uptake change [5]: -1.19%
fluorescence ratio [6]: 0.97 (inactive)
inhibition [7]: -3.18% (inactive)
inhibition [8]: -0.48% (inactive)
fluorescence ratio [9]: 0.92 (inactive)
z-score [10]: 6.85 (active) and -1.25 (inactive) and 2.99 (active)
inhibition ([18]; at 0.5 µM, stronger effect = higher value): 4.15% (inactive)
inhibition ([18]; measured here: combination with BGB IC20, at 0.005 µM): 0.419%
inhibition ([18]; measured here: combination with BGB IC40, at 0.005 µM): -26%
inhibition ([18]; measured here: combination with BGB IC40, at 0.05 µM): -17%
inhibition ([18]; measured here: combination with cisplatin, at 0.5 µM, stronger effect = higher value): 59.2%
inhibition ([18]; measured here: combination with cisplatin, at 5 µM, stronger effect = higher value): -27.9%
inhibition ([19]; BGB combo, at 5 µM): 30.6%
inhibition ([19]; at 0.5 µM): 16.5% (inactive)
inhibition ([19]; cisplatin combo, at 5 µM): 40.1%
inhibition ([19]; measured here: with BGB IC20 combination, at 0.5 µM): -26.4%
inhibition ([19]; measured here: with cisplatin IC20 combination, at 0.5 µM): 0.453%
inhibition ([19]; single agent, at 5 µM): 42.5%
inhibition ([20]; at 0.5 µM): -17.6% (inactive)
inhibition ([20]; measured here: with BGB IC20, at 0.5 µM): -36.1%
inhibition ([20]; measured here: with BGB IC20, at 5 µM): 17.5%
inhibition ([20]; measured here: with cisplatin IC20, at 0.5 µM): -12.5%
inhibition ([20]; measured here: with cisplatin IC20, at 5 µM): 22.8%
inhibition ([20]; single agent, at 5 µM): 21.8%
log fold change Tl+ flux [11]: -0.0444 (inactive)
log fold change Tl+ flux [12]: -0.0276 (inactive)
log fold change Tl+ flux [13]: -0.0492 (inactive)
log fold change Tl+ flux [14]: 0.0262 (inactive)
log fold change Tl+ flux [15]: -0.0331 (inactive)
log fold change Tl+ flux [16]: -0.0876 (inactive)
log fold change Tl+ flux [17]: 0.0575 (inactive)

COC(=O)Nc1nc2ccc(C(=O)c3ccccc3)cc2[nH]1
inhibition [1]: -5.42%
score [2]: 0.63
cytochrome c release ratio [3]: 0.9
inhibition of aggregation [4]: 83.3%
glutamate uptake change [5]: -29.4%
fluorescence ratio [6]: 1.04 (inactive)
inhibition [7]: -15.9% (inactive)
inhibition [8]: -8.87% (inactive)
fluorescence ratio [9]: 0.98 (inactive)
z-score [10]: 0.145 (inactive) and 0.665 (inactive) and -1.08 (inactive)
log fold change Tl+ flux [11]: -0.0277 (inactive)
log fold change Tl+ flux [12]: 0.00509 (inactive)
log fold change Tl+ flux [13]: -0.00107 (inactive)
log fold change Tl+ flux [14]: 0.00663 (inactive)
log fold change Tl+ flux [15]: -0.00163 (inactive)
log fold change Tl+ flux [16]: -0.0663 (inactive)
log fold change Tl+ flux [17]: 0.008 (inactive)

COC1=CC(=O)C[C@@H](C)[C@]12Oc1c(Cl)c(OC)cc(OC)c1C2=O
inhibition [1]: 4.47%
score [2]: 1
cytochrome c release ratio [3]: 1.14
inhibition of aggregation [4]: 56.8%
glutamate uptake change [5]: -9%
fluorescence ratio [6]: 1 (inactive)
inhibition [7]: -4.09% (inactive)
inhibition [8]: -3.53% (inactive)
fluorescence ratio [9]: 1 (inactive)
z-score [10]: 1.05 (inactive)
log fold change Tl+ flux [11]: -0.0398 (inactive)
log fold change Tl+ flux [12]: -0.0624 (inactive)
log fold change Tl+ flux [13]: -0.0442 (inactive)
log fold change Tl+ flux [14]: 0.0145 (inactive)
log fold change Tl+ flux [15]: -0.00445 (inactive)
log fold change Tl+ flux [16]: -0.0288 (inactive)
log fold change Tl+ flux [17]: 0.00636 (inactive)

C/C=C/C(=O)N(CC)c1ccccc1C
fluorescence ratio [6]: 1.05 (inactive)
inhibition [7]: -2.77% (inactive)
inhibition [8]: -2.41% (inactive)
fluorescence ratio [9]: 1.02 (inactive)
z-score [10]: -0.06 (inactive)
log fold change Tl+ flux [11]: -0.00302 (inactive)
log fold change Tl+ flux [12]: 0.0385 (inactive)
log fold change Tl+ flux [13]: -0.0159 (inactive)
log fold change Tl+ flux [14]: -0.0206 (inactive)
log fold change Tl+ flux [15]: 0.013 (inactive)
log fold change Tl+ flux [16]: -0.00282 (inactive)
log fold change Tl+ flux [17]: 0.00262 (inactive)

NS(=O)(=O)c1cc(C2(O)NC(=O)c3ccccc32)ccc1Cl (stereo unspecified)
inhibition [1]: 2.88%
score [2]: 1.55
cytochrome c release ratio [3]: 0.9
inhibition of aggregation [4]: 77%
glutamate uptake change [5]: -2.06%
fluorescence ratio [6]: 0.81 (inactive)
inhibition [7]: -2.27% (inactive)
inhibition [8]: 1.05% (inactive)
fluorescence ratio [9]: 1 (inactive)
z-score [10]: 0.15 (inactive)
log fold change Tl+ flux [11]: -0.0276 (inactive)
log fold change Tl+ flux [12]: -0.00177 (inactive)
log fold change Tl+ flux [13]: -0.0359 (inactive)
log fold change Tl+ flux [14]: -0.0254 (inactive)
log fold change Tl+ flux [15]: -0.0423 (inactive)
log fold change Tl+ flux [16]: -0.0855 (inactive)
log fold change Tl+ flux [17]: 0.0191 (inactive)
